These results are taken from the supplement of paper PMC11001985.

Values without a mark were called inactive.

WLS (lysine site: K217), sequence (Q5T9L3 whole entry): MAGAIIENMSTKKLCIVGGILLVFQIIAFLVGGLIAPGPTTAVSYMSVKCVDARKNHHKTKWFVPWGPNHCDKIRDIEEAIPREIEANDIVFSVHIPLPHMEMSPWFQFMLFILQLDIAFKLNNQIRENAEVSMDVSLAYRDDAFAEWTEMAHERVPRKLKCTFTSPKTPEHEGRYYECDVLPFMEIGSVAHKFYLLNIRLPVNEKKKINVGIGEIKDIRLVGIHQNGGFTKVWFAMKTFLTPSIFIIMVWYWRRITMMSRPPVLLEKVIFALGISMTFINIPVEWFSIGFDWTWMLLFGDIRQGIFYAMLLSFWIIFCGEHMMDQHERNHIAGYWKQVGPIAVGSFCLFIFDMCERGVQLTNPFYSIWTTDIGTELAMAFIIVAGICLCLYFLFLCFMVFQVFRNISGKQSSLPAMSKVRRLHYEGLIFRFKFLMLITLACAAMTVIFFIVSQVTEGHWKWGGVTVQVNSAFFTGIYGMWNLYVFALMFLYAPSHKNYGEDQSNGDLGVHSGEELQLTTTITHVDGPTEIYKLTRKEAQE

This assay concerns the target WLS (lysine site: K217) (UniProt Q5T9L3). In words: lysine labeling ratio R10:1 (500 µM / 50 µM probe), SILAC-ABPP in living cells; higher = lower intrinsic lysine reactivity toward the probe, active = 2 or less. The note with it: HeLa; probe concentrations 500 vs 50 µM. The method, then: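 Living HeLa cells (SILAC light/heavy) in PBS at room temperature were labeled with 50 µM versus 500 µM of the lysine-reactive, reductant-cleavable probe OPA-S-S-alkyne (SILAC labeling time not stated). Probe-modified peptides were CuAAC-biotinylated, captured on neutravidin and eluted with DTT/IAA, then quantified by LC-MS/MS. R = median peptide ratio per lysine (500/50 µM), combined over 3 forward and 3 reverse SILAC replicates. Ratios are capped at 20; R < 2 = hyper-reactive.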
As for `C#CCNC(=O)CCSSCCC(=O)NCCc1ccc(C=O)c(C=O)c1`, the “lysine labeling ratio R10:1” value is 2.13.
